# Reference: PubChem BioAssay (NCATS)
# Several values for one entry are separate records, joined by “and”; a condition that tells them apart may be missing. Identical values can stand only once. Results filed as inconclusive are left out. Where a call stands in place of a potency, no number is given. Activity calls are given as the source filed them. Unless noted, the call rests on the fitted dose curve; in most records, active means well fitted curve in the direction sought with a large enough effect; inconclusive means small, poorly fitted or top-dose-only effect, or another doubt; inactive means no such curve, though single readings can be large; an effect the other way counts as inactive or inconclusive.
# Columns and labels:
# [1] = biological target: Alpha-galactosidase A (Homo sapiens) (UniProt P06280); assay: Counterscreen for Glucocerebrosidase Inhibitors: qHTS Assay for Human alpha-Galactosidase at pH 4.5 (AID 992); details: purified enzyme, fluorogenic substrate; series mostly up to 76.9 µM
# Outline: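 Quantitative HTS: compounds tested from 0.7 nM up to 77 uM against 2 nM enzyme with 80 uM 4-MU alpha-D-galactopyranoside. The 20 min room-temperature reaction is stopped with 1M NaOH/1M glycine, pH 10.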
# [2] = biological target: alpha-glucosidase (Oryza sativa, rice) (UniProt Q653V4); assay: Counterscreen for Glucocerebrosidase Inhibitors: qHTS Assay for Rice alpha-Glucosidase at pH 5.0 (AID 997); details: rice alpha-glucosidase enzyme activity; series mostly up to 76.9 µM
# Outline: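 Rice alpha-glucosidase (4 nM final) with 400 uM 4-methylumbelliferyl-alpha-D-glucopyranoside in citrate buffer pH 5.0, 20 min at room temperature, stopped at pH 10; fluorescence 365/440 nm, compounds 0.7 nM–77 uM, AC50 from Hill fits.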
# [3] = qHTS Assay for Lipid Storage Modulators (AID 1519; calls by dose curve); details: Drosophila S3 cells, BODIPY lipid droplet/cell ratio, laser cytometry, cells loaded with oleic acid
# Outline: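 Cells seeded at 5,000 per well were treated with compounds over a concentration series and loaded with oleic acid (400 uM, as added). Lipid droplet fluorescence (488 nm excitation, 500-530 nm channel) was read by laser-scanning cytometry and normalized to 20 uM Triacsin C.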
# [4] = biological target: DNA repair nuclease/redox regulator APEX1 (Homo sapiens) (UniProt P27695); assay: qHTS Validation Assay for Inhibitors of the Human Apurinic/apyrimidinic Endonuclease 1 (APE1) (AID 1705;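 further: TAMRA fluorescence gain over two minutes as APE1 cuts a quenched THF abasic duplex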); details: purified APE1 endonuclease activity, fluorescence, titration; series mostly up to 57.1 µM
# Outline: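 Substrate: 50 nM final fluorophore/quencher THF-abasic duplex. Enzyme preincubated with compounds 15 min, RT. Progress derived from fluorescence difference, third minus first kinetic read.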
# [5] = Cell Viability - LYMP2-018 (AID 985); details: LYMP2-018 lymphoblastoid cells, viability (qHTS); series mostly up to 92.2 µM;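 further: compound exposure lasted 24 hr at 37 °C; nearly all actives have a fitted effect of over 50% in size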; further: potency means the concentration at half of the fitted maximal effect
# Outline: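 Acute cytotoxicity is scored as a concentration-dependent drop in intracellular ATP after 24 hr exposure of the lymphoblastoid line in complete culture medium, measured by luciferase luminescence. Potency is expressed as AC50 from Hill modelling.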
# [6] = Cell Viability - LYMP2-020 (AID 986); details: series mostly up to 92.2 µM;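 further: cells exposed to compound for 24 h at 37 °C; nearly all actives have a fitted effect of over 55% in size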; further: potency means the concentration at half of the fitted maximal effect
# Outline: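 Acute cytotoxicity in a human lymphoblastoid line is scored as a concentration-dependent fall in cellular ATP after 24 hr at 37 C in complete medium. The positive control is tetraoctylammonium bromide, and potency is given as Hill-fit AC50.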
# [7] = Cell Viability - LYMP2-026 (AID 989); details: LYMP2-026 lymphoblastoid cell viability, qHTS; series mostly up to 92.2 µM;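 further: cells exposed to compound for 24 h at 37 °C; nearly all actives have a fitted effect of over 50% in size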; further: potency means the concentration at half of the fitted maximal effect
# Outline: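 Concentration-dependent loss of intracellular ATP in human lymphoblastoid cells after 24 hr at 37 C, quantified by luciferase luminescence. AC50 derived from standard Hill equation.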
# [8] = Cell Viability - LYMP1-002 - Assay at 24 hr (AID 993); details: LYMP1-002 lymphoblastoid cells viability; series mostly up to 92.2 µM; further: potency means the concentration at half of the fitted maximal effect
# Outline: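 qHTS, LYMP1-002 lymphoblastoid, 24 h cpd, 37 C, CellTiter-Glo ATP luminescence; AC50 via Hill eq.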
# [9] = Cell Viability - LYMP1-002 - Assay at 40 hr (AID 994); details: LYMP1-002 lymphoblastoid cell viability; series mostly up to 92.2 µM; further: nearly all actives have a fitted effect of over 60% in size; further: potency means the concentration at half of the fitted maximal effect
# Outline: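 Viability in the human lymphoblastoid line was measured as intracellular ATP via CellTiter-Glo after 40 hr compound exposure. Tetraoctylammonium bromide served as positive control.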
# [10] = measured here: cell count channel max response
# [11] = measured here: lipid channel max response
# Sequence of DNA repair nuclease/redox regulator APEX1 (Homo sapiens) (P27695 whole entry, looked up): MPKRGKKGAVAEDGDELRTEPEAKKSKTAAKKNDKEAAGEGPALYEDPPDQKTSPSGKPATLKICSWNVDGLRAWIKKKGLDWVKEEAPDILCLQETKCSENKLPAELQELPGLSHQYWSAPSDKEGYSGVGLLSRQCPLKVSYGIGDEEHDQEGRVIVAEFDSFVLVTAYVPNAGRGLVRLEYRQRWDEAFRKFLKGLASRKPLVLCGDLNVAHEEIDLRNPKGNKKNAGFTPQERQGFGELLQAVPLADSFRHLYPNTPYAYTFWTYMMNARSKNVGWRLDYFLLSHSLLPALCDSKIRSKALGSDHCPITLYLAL
# Sequence of Alpha-galactosidase A (Homo sapiens) (P06280 whole entry, looked up): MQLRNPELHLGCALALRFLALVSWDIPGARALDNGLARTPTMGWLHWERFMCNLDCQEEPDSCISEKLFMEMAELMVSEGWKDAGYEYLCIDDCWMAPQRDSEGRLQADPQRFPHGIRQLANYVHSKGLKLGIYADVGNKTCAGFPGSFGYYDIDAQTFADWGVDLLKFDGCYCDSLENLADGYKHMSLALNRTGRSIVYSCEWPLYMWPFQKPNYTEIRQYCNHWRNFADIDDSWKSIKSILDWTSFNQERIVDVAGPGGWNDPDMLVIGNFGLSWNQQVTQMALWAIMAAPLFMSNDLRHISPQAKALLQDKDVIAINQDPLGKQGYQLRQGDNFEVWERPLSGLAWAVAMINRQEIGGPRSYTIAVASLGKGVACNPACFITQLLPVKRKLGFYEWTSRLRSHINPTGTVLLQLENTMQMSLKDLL
compound,measurement,setting,value
COCCCCC(=NOCCN)c1ccc(C(F)(F)F)cc1,outcome,[1],inactive
same,outcome,[2],inactive
same,"activity change, negative = inhibition",[3]; at 25.7 µM (top of the series),0.501% (inactive)
same,max response,[3]; [10],5.99%
same,max response,[3]; [11],5.1%
CC(C)(C)c1ccc(C(O)CCCN2CCC(C(O)(c3ccccc3)c3ccccc3)CC2)cc1 (stereo unspecified),outcome,[1],inactive
same,outcome,[2],inactive
same,"activity change, negative = inhibition",[3]; at 57.5 µM (top of the series),-1.34% (inactive)
same,max response,[3]; [10],-10.3%
same,max response,[3]; [11],-13.9%
same,outcome,[4],inactive
CC(C)OC(=O)C(C)(C)Oc1ccc(C(=O)c2ccc(Cl)cc2)cc1,outcome,[1],inactive
same,outcome,[2],inactive
same,"activity change, negative = inhibition",[3]; at 25.7 µM (top of the series),-4.12% (inactive)
same,max response,[3]; [10],-11.4%
same,max response,[3]; [11],-14.8%
same,outcome,[4],inactive
O=c1cc(-c2ccc(O)cc2)oc2cc(O)cc(O)c12,outcome,[1],inactive
same,outcome,[2],inactive
same,"activity change, negative = inhibition",[3]; at 57.5 µM (top of the series),5.85% (inactive) and 0.858% (inactive) and 6.23% (inactive)
same,max response,[3]; [10],-3.26% and -4.54% and 14.7%
same,max response,[3]; [11],4.46% and -2.56% and 22.7%
CCN(CC)CCNC(=O)c1ccc(N)cc1,outcome,[1],inactive
same,outcome,[2],inactive
same,outcome,[4],inactive
CC(=O)N[C@@H](CS)C(=O)O,outcome,[1],inactive
same,outcome,[2],inactive
same,outcome,[4],inactive
NCCS,outcome,[1],inactive
same,outcome,[2],inactive
same,"activity change, negative = inhibition",[3]; at 57.5 µM (top of the series),0.57% (inactive)
same,max response,[3]; [10],-11.3%
same,max response,[3]; [11],-9.57%
same,outcome,[4],inactive
CC1=C(/C=C/C(C)=C/C=C/C(C)=C/C(=O)Nc2ccc(O)cc2)C(C)(C)CCC1,Potency,[5],50.1 µM (active)
same,Potency,[6],50.1 µM (active)
same,Potency,[7],39.8 µM (active)
same,outcome,[1],inactive
same,Potency,[8],50.1 µM (active)
same,Potency,[9],50.1 µM (active)
same,outcome,[2],inactive
same,outcome,[4],inactive
CCn1cc(C(=O)O)c(=O)c2ccc(C)nc21,Potency,[5],inactive
same,Potency,[6],inactive
same,Potency,[7],inactive
same,Potency,[8],inactive
same,Potency,[9],inactive
CN(C)CCC(c1ccccc1)c1ccccn1 (stereo unspecified),Potency,[5],inactive
same,Potency,[6],inactive
same,Potency,[7],inactive
same,Potency,[8],inactive
same,Potency,[9],inactive
same,"activity change, negative = inhibition",[3]; at 57.5 µM (top of the series),5.69% (inactive)
same,max response,[3]; [10],23.2%
same,max response,[3]; [11],33.1%
same,outcome,[4],inactive
COC(=O)[C@@H]1[C@H]2C[C@H]3c4[nH]c5ccccc5c4CCN3C[C@@H]2CC[C@@H]1O,outcome,[4],inactive
CCCNC(=O)NS(=O)(=O)c1ccc(Cl)cc1,Potency,[5],inactive
same,Potency,[6],inactive
same,Potency,[7],inactive
same,outcome,[1],inactive
same,Potency,[8],inactive
same,Potency,[9],inactive
same,outcome,[2],inactive
same,"activity change, negative = inhibition",[3]; at 25.7 µM (top of the series),-1.71% (inactive)
same,max response,[3]; [10],8.45%
same,max response,[3]; [11],7.5%
same,outcome,[4],inactive
O=C(O)CCc1nc(-c2ccccc2)c(-c2ccccc2)o1,outcome,[1],inactive
same,outcome,[2],inactive
same,"activity change, negative = inhibition",[3]; at 25.7 µM (top of the series),0.686% (inactive)
same,max response,[3]; [10],0.745%
same,max response,[3]; [11],2.18%
same,outcome,[4],inactive
CCN(CC)C(=O)c1ccc(O)c(OC)c1,outcome,[1],inactive
same,outcome,[2],inactive
same,"activity change, negative = inhibition",[3]; at 25.7 µM (top of the series),0.695% (inactive)
same,max response,[3]; [10],14.3%
same,max response,[3]; [11],14.5%
same,outcome,[4],inactive
COc1cccc(-c2cc(=O)c3ccccc3o2)c1N,outcome,[1],inactive
same,outcome,[2],inactive
same,"activity change, negative = inhibition",[3]; at 57.5 µM (top of the series),1.98% (inactive)
same,max response,[3]; [10],13.8%
same,max response,[3]; [11],15.5%
same,outcome,[4],inactive
COc1ccc(Cc2nccc3cc(OC)c(OC)cc23)cc1OC,outcome,[1],inactive
same,outcome,[2],inactive
O=C1NC(=O)C(c2ccccc2)(c2ccccc2)N1,Potency,[5],inactive
same,Potency,[6],inactive
same,Potency,[7],inactive
same,outcome,[1],inactive
same,Potency,[8],inactive
same,Potency,[9],inactive
same,outcome,[2],inactive
same,"activity change, negative = inhibition",[3]; at 57.5 µM (top of the series),7.13% (inactive) and 0.319% (inactive)
same,max response,[3]; [10],12.1% and -15.7%
same,max response,[3]; [11],24.5% and -14.7%
same,outcome,[4],inactive
O=c1[nH]cnc2c1ncn2[C@H]1CC[C@@H](CO)O1,Potency,[5],inactive
same,Potency,[6],inactive
same,Potency,[7],inactive
same,Potency,[8],inactive
same,Potency,[9],inactive
CCCCC1C(=O)N(c2ccccc2)N(c2ccccc2)C1=O,Potency,[5],inactive
same,Potency,[6],inactive
same,Potency,[7],inactive
same,outcome,[1],inactive
same,Potency,[8],inactive
same,Potency,[9],inactive
same,outcome,[2],inactive
same,outcome,[4],inactive
C[N+](C)(C)CCCCCC[N+](C)(C)C,outcome,[1],inactive
same,outcome,[2],inactive
same,"activity change, negative = inhibition",[3]; at 25.7 µM (top of the series),-1.97% (inactive)
same,"activity change, negative = inhibition",[3]; at 57.5 µM (top of the series),11.8% (inactive) and 0.867% (inactive) and 2.49% (inactive)
same,outcome,[4],inactive
C[N+](C)(C)CC(=O)O,outcome,[1],inactive
same,outcome,[2],inactive
O=C(O)c1cc(O)c2c(c1)C(=O)c1cccc(O)c1C2=O,Potency,[5],inactive
same,Potency,[6],inactive
same,Potency,[7],inactive
same,Potency,[8],inactive
same,Potency,[9],inactive
same,"activity change, negative = inhibition",[3]; at 57.5 µM (top of the series),8.11% (inactive)
same,max response,[3]; [10],13.4%
same,max response,[3]; [11],21.8%
O=C(O)Cc1cccc2ccccc12,Potency,[5],inactive
same,Potency,[6],inactive
same,Potency,[7],inactive
same,Potency,[8],inactive
same,Potency,[9],inactive
CC(C)NCC(O)COc1cccc2[nH]ccc12 (stereo unspecified),outcome,[1],inactive
same,outcome,[2],inactive
same,"activity change, negative = inhibition",[3]; at 57.5 µM (top of the series),10.5% (inactive)
same,max response,[3]; [10],-0.51%
same,max response,[3]; [11],13.4%
same,outcome,[4],inactive
CC1(C)CCC2=C(O1)c1ccccc1C(=O)C2=O,outcome,[1],inactive
same,outcome,[2],inactive
same,outcome,[4],inactive
